Source: the supplement of paper PMC6555819

Tests used:
Assay in all cases: PBM binding z-score (relative to random genomic background probes); higher = stronger binding; sequences stand for … in GC…GCGATTGACAGCGTAGAATGAAGG
[1] = test system: PPARg:RXRa DBDmut IVT, anti-RXR (DBD mutation: RXRa K156A/R161A, NR concentration 270 nM, RXRa partner concentration 90 nM)
Procedure, shortened: (§1)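 On custom Agilent 4×180K arrays, double-stranded probes with 34-nt variable regions carried direct-repeat seeds, single-nucleotide variants, half-site ablations or random human genomic background. Ligand-free nuclear receptor dimers were applied for 1 h, and binding was read with antibodies against each partner (one per run). Binding z-scores come from regression-normalized fluorescence, with the random background probes as reference.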

[2] = test system: PPARg:RXRa IVT, anti-PPARg (NR concentration 270 nM, RXRa partner concentration 90 nM)
Procedure, shortened: as §1

[3] = test system: PPARg DBDmut:RXRa IVT, anti-PPARg (DBD mutation: PPARg1 K132A/R137A, NR concentration 270 nM, RXRa partner concentration 90 nM)
Procedure, shortened: as §1

[4] = test system: PPARg DBDmut IVT, anti-PPARg (DBD mutation: PPARg1 K132A/R137A, NR concentration 270 nM)
Procedure, shortened: as §1

[5] = test system: PPARg homodimer (NR concentration 180 nM)
Procedure, shortened: as §1

[6] = test system: PXR:RXRa (NR concentration 270 nM, RXRa partner concentration 90 nM)
Procedure, shortened: as §1

[7] = test system: PXR homodimer (NR concentration 270 nM)
Procedure, shortened: as §1

[8] = test system: RARa:RXR (NR concentration 270 nM, RXRa partner concentration 90 nM)
Procedure, shortened: as §1

[9] = test system: RARa homodimer (NR concentration 270 nM)
Procedure, shortened: as §1

[10] = test system: RARb:RXRa (NR concentration 270 nM, RXRa partner concentration 90 nM)
Procedure, shortened: as §1

[11] = test system: RARb homodimer (NR concentration 270 nM)
Procedure, shortened: as §1

[12] = test system: RARg:RXRa (NR concentration 270 nM, RXRa partner concentration 90 nM)
Procedure, shortened: as §1

[13] = test system: RARg homodimer (NR concentration 270 nM)
Procedure, shortened: as §1

[14] = test system: RXRa DBDmut IVT, anti-RXR (DBD mutation: RXRa K156A/R161A, NR concentration 90 nM)
Procedure, shortened: as §1

[15] = test system: RXRa homodimer (NR concentration 180 nM)
Procedure, shortened: as §1

[16] = test system: THRa:RXRa (NR concentration 90 nM, RXRa partner concentration 90 nM)
Procedure, shortened: as §1

[17] = test system: THRa homodimer (NR concentration 90 nM)
Procedure, shortened: as §1

[18] = test system: VDR:RXRa (NR concentration 270 nM, RXRa partner concentration 90 nM)
Procedure, shortened: as §1

[19] = test system: VDR homodimer (NR concentration 270 nM)
Procedure, shortened: as §1

| Sequence | PBM binding z-score [1] | PBM binding z-score [2] | PBM binding z-score [3] | PBM binding z-score [4] | PBM binding z-score [5] | PBM binding z-score [6] | PBM binding z-score [7] | PBM binding z-score [8] | PBM binding z-score [9] | PBM binding z-score [10] | PBM binding z-score [11] | PBM binding z-score [12] | PBM binding z-score [13] | PBM binding z-score [14] | PBM binding z-score [15] | PBM binding z-score [16] | PBM binding z-score [17] | PBM binding z-score [18] | PBM binding z-score [19] |
| --- | --- | --- | --- | --- | --- | --- | --- | --- | --- | --- | --- | --- | --- | --- | --- | --- | --- | --- | --- |
| CGAATTAGGTCATCCAGGACAGTGAATACATTGA | 8.48 | 8.35 | 3.83 | 2.81 | 2.25 | 2.36 | 1.3 | 2.86 | 1.08 | 4.14 | 3.34 | 4.29 | 5.18 | 2.45 | 3.1 | 4.01 | 2.77 | 5.04 | 2.04 |
| CTACCAAGGTGAACAAGATCGTTGATTACTATTC | 2.44 | 2.36 | 0.247 | 0.79 | 0.484 | 0.24 | -0.209 | 0.949 | 0.706 | 1.48 | 0.653 | 0.951 | 0.995 | 0.225 | 0.874 | 1.66 | 0.798 | 1.31 | -0.0814 |
| CGAACTAGGTCAAGGACAGTTAATCTCCGCACGC | 8.24 | 8.35 | 2.25 | 0.939 | 1.62 | 1.5 | 0.185 | 1.87 | 0.669 | 3.76 | 3.38 | 3.88 | 4.87 | 1.65 | 2.89 | 3.09 | 2.12 | 1.6 | 0.602 |
| CCTACTGGGCCAAAAAGGGCATTGATGCCGATAA | 3.27 | 2.46 | -1.19 | -0.893 | 0.55 | -0.0509 | -0.102 | -0.0363 | -0.572 | 1.49 | 1.32 | 0.413 | 0.776 | -0.51 | 0.0736 | 0.26 | -0.987 | 1.01 | 0.107 |
| CTCGAAAGGTCGGTTCAGGTGAGTATACGGATAA | 0.179 | 0.896 | 0.489 | 0.134 | 0.753 | 2.53 | 0.887 | 2.11 | 0.864 | 2.96 | 2.52 | 2.64 | 2.62 | 1.52 | 2.23 | 5.09 | 1.1 | 2.71 | 2.34 |
| CCTCGGTGGACAGAAGGTCAGAGCTGTCCGCTTT | -0.193 | 0.138 | -2.04 | -1.69 | 1.8 | 1.32 | -0.447 | 1.66 | -0.0873 | 2.56 | 2.87 | 2.3 | 1.99 | -0.526 | 1.84 | 1.89 | -0.379 | 0.609 | -0.538 |
| GCTCCGAGGACAAGGTCAGAGCTTTGTCCGTAGA | 0.525 | 0.632 | -1.51 | -1.01 | 0.305 | 1.55 | -0.543 | 1.76 | -0.762 | 3.33 | 3.24 | 3.01 | 3.47 | 1.05 | 2.25 | 3.55 | 2.3 | 1.43 | 0.674 |
| GATACAGGGTCAGCTAGTGGCCAGAGTATGGAAA | 1.03 | 2.29 | -0.052 | -0.0645 | 1.79 | 1.89 | 0.153 | 3.05 | -0.0625 | 3.69 | 2.79 | 4.73 | 4.32 | 1.25 | 3.81 | 2.46 | 0.162 | 2.34 | 0.556 |
